About 8,800 targets were measured; listed, in parts, are those with a hit and a random draw of the rest. About 0.5% of all pairs of compound and target were hits.
How the values were obtained:
Test in all cases: log2 fold change, soluble protein after heating vs DMSO (PISA); higher = thermal stabilisation; K562 lysate, 10 uM; active = over 0.2 and 3.5 SD of the protein, either way, in both replicates (recomputed)
alvocidib = compound: CN1CC[C@H](c2c(O)cc(O)c3c(=O)cc(-c4ccccc4Cl)oc23)[C@H](O)C1 [alvocidib]
Summary of the method: (§1)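 Quantification was by TMTpro 16plex LC-MS/MS with equalised channel sums, applied to the supernatant after 21,000xg for 90 min. Samples were crude K562 extract at 1 mg/mL protein in PBS pH 7.4 with 1 mM MgCl2, treated with 10 μM compound for 30 min, heated for 3 min across 48°C-58°C, pooled and brought to 0.5% NP-40 at 4°C. Values are log-two fold changes in thermal stability relative to solvent controls, from duplicates.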

Tubastatin A = compound: CN1CCc2c(c3ccccc3n2Cc2ccc(C(=O)NO)cc2)C1 [Tubastatin A]
Summary of the method: as §1

[1] = compound: CNC(=O)C1=CC=CC=C1NC2=NC(=NC=C2Cl)NC3=C(C=C(C=C3)N4CCOCC4)OC
Summary of the method: as §1

defactinib = compound: CNC(=O)c1ccc(Nc2ncc(C(F)(F)F)c(NCc3nccnc3N(C)S(C)(=O)=O)n2)cc1 [defactinib]
Summary of the method: as §1

[2] = compound: CNc1nc(-c2ccc3c(N)n[nH]c3c2)cc(N2C[C@@H](C(=O)NC3CCCCC3)CC[C@H]2C)n1
Summary of the method: as §1

encorafenib = compound: COC(=O)N[C@@H](C)CNc1nccc(-c2cn(C(C)C)nc2-c2cc(Cl)cc(NS(C)(=O)=O)c2F)n1 [encorafenib]
Summary of the method: as §1

[3] = compound: COC(=O)[C@H](CCSC)NC(=O)C1=C(C=C(C=C1)NC[C@H](CS)N)C2=CC=CC=C2
Summary of the method: as §1

alisertib = compound: COc1cc(Nc2ncc3c(n2)-c2ccc(Cl)cc2C(c2c(F)cccc2OC)=NC3)ccc1C(=O)O [alisertib]
Summary of the method: as §1

[4] = compound: COc1cc2nc(-c3cc(F)ccc3O)nc(N[C@@H]3CNC[C@H]3C(C)(C)O)c2cc1OC
Summary of the method: as §1

gefitinib = compound: COc1cc2ncnc(Nc3ccc(F)c(Cl)c3)c2cc1OCCCN1CCOCC1 [gefitinib]
Summary of the method: as §1

lapatinib = compound: CS(=O)(=O)CCNCc1ccc(-c2ccc3ncnc(Nc4ccc(OCc5cccc(F)c5)c(Cl)c4)c3c2)o1 [lapatinib]
Summary of the method: as §1

pictilisib = compound: CS(=O)(=O)N1CCN(Cc2cc3nc(-c4cccc5[nH]ncc45)nc(N4CCOCC4)c3s2)CC1 [pictilisib]
Summary of the method: as §1

crizotinib = compound: C[C@@H](Oc1cc(-c2cnn(C3CCNCC3)c2)cnc1N)c1c(Cl)ccc(F)c1Cl [crizotinib]
Summary of the method: as §1

[5] = compound: C[C@H](C1=CC=C(C=C1)C(=O)NC2=C3C=CNC3=NC=C2)N
Summary of the method: as §1

duvelisib = compound: C[C@H](Nc1ncnc2nc[nH]c12)c1cc2cccc(Cl)c2c(=O)n1-c1ccccc1 [duvelisib]
Summary of the method: as §1

gandotinib = compound: Cc1cc(Nc2cc(CN3CCOCC3)c3nc(C)c(Cc4ccc(Cl)cc4F)n3n2)n[nH]1 [gandotinib]
Summary of the method: as §1

tozasertib = compound: Cc1cc(Nc2cc(N3CCN(C)CC3)nc(Sc3ccc(NC(=O)C4CC4)cc3)n2)n[nH]1 [tozasertib]
Summary of the method: as §1

doramapimod = compound: Cc1ccc(-n2nc(C(C)(C)C)cc2NC(=O)Nc2ccc(OCCN3CCOCC3)c3ccccc23)cc1 [doramapimod]
Summary of the method: as §1

bafetinib = compound: Cc1ccc(NC(=O)c2ccc(CN3CC[C@H](N(C)C)C3)c(C(F)(F)F)c2)cc1Nc1nccc(-c2cncnc2)n1 [bafetinib]
Summary of the method: as §1

[6] = compound: Cc1cccc(CC(=O)N2CCc3c2ccc(-c2cn(C)c4ncnc(N)c24)c3F)n1
Summary of the method: as §1

Measured: log2 fold change

RAB27A (UniProt P51159)
Sequence of UniProt P51159 (P51159 whole entry, looked up): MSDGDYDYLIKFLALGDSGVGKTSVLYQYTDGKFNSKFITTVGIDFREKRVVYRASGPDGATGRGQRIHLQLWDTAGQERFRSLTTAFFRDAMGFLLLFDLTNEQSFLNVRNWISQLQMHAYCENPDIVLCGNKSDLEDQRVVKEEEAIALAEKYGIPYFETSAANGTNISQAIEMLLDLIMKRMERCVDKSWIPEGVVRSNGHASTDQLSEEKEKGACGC
inactive: alvocidib 0.087 | Tubastatin A -0.083 | [1] 0.047 | defactinib -0.001 | [2] -0.131 | encorafenib 0.027 | [3] 0.016 | alisertib -0.004 | [4] 0.041 | gefitinib 0.068 | lapatinib 0.013 | pictilisib -0.008 | crizotinib 0.026 | duvelisib -0.009 | gandotinib -0.081 | tozasertib 0.024 | doramapimod -0.034 | bafetinib 0.038 | [6] -0.054
active: [5] 0.563

SCAF1 (UniProt Q9H7N4)
Sequence of UniProt Q9H7N4 (Q9H7N4 whole entry, looked up): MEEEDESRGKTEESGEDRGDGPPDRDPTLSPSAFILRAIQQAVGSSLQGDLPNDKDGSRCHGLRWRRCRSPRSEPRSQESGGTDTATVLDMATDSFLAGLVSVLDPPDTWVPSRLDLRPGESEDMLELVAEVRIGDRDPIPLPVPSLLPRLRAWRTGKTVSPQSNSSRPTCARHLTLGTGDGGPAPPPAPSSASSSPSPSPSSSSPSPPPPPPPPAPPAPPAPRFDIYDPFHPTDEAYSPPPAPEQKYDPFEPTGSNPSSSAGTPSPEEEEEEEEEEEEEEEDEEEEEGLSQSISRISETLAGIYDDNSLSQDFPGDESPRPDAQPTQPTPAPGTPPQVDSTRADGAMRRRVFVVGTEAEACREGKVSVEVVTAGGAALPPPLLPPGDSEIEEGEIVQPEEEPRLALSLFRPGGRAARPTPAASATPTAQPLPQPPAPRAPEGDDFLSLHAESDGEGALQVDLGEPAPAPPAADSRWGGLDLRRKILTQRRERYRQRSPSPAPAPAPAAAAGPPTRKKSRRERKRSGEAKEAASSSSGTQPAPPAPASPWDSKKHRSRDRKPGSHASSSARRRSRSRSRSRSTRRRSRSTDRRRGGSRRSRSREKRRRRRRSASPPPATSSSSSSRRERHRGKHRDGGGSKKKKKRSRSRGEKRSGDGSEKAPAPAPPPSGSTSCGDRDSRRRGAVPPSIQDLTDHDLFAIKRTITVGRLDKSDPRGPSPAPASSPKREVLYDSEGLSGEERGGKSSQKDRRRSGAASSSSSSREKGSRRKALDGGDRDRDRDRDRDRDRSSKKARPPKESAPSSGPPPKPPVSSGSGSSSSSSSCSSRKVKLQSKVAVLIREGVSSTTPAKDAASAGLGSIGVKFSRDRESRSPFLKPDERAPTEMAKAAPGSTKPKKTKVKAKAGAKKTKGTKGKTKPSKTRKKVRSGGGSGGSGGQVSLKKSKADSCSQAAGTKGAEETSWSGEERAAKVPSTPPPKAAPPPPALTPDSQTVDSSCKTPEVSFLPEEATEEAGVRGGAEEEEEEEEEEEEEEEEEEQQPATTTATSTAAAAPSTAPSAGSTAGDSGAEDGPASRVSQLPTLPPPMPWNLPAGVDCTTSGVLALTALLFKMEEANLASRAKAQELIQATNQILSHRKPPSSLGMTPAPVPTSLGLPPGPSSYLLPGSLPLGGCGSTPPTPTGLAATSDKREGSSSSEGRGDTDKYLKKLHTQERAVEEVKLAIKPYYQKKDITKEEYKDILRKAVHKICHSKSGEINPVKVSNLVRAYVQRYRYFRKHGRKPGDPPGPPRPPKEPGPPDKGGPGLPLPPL
inactive: alvocidib 0.054 | Tubastatin A 0.034 | [1] -0.051 | defactinib 0.046 | [2] 0.051 | encorafenib -0.028 | [3] -0.066 | alisertib 0.128 | [4] -0.02 | gefitinib 0.129 | lapatinib -0.06 | pictilisib -0.107 | crizotinib -0.011 | [5] 0.017 | duvelisib -0.337 | gandotinib -0.074 | tozasertib -0.023 | doramapimod 0.052 | bafetinib -0.27 | [6] -0.096

SAR1A (UniProt Q9NR31)
Sequence of UniProt Q9NR31 (Q9NR31 whole entry, looked up): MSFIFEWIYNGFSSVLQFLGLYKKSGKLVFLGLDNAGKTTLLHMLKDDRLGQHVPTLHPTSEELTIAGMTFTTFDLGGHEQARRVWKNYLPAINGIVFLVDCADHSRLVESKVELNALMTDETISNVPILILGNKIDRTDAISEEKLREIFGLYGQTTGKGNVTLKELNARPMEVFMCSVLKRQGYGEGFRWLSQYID
inactive: alvocidib -0.034 | Tubastatin A 0.153 | [1] 0.03 | defactinib 0.086 | [2] 0.086 | encorafenib 0.152 | [3] 0.084 | alisertib 0.134 | [4] 0.161 | gefitinib 0.156 | lapatinib 0.101 | pictilisib 0.191 | crizotinib -0.056 | [5] 0.033 | duvelisib 0.002 | gandotinib 0.341 | tozasertib 0.027 | bafetinib -0.022 | [6] 0.156
active: doramapimod 0.504

RPN2 (UniProt P04844)
Sequence of UniProt P04844 (P04844 whole entry, looked up): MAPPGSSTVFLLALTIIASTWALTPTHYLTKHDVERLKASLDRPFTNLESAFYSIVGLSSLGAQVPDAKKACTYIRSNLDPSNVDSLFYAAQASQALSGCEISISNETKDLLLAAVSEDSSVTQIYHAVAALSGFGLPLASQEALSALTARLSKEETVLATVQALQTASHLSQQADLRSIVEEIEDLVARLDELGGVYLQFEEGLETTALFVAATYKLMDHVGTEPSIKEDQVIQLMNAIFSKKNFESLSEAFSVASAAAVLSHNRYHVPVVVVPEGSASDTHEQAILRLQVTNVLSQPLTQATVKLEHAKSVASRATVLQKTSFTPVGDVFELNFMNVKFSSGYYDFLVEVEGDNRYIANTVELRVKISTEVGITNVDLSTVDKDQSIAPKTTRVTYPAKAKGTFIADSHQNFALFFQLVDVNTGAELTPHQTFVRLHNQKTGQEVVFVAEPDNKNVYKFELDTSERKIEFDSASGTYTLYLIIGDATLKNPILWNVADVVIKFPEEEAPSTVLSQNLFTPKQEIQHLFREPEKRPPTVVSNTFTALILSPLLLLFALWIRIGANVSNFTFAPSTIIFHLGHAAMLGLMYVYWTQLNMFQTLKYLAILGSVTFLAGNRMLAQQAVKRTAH
inactive: alvocidib -0.024 | Tubastatin A 0.001 | [1] -0.024 | defactinib -0.006 | [2] -0.01 | encorafenib 0.041 | [3] -0.031 | alisertib -0.008 | [4] -0.03 | gefitinib 0.011 | lapatinib -0.048 | pictilisib -0.006 | crizotinib -0.004 | [5] -0.074 | duvelisib -0.003 | gandotinib 0.039 | tozasertib -0.003 | doramapimod 0 | bafetinib -0.032 | [6] 0.06

SCO2 (UniProt O43819)
Sequence of UniProt O43819 (O43819 whole entry, looked up): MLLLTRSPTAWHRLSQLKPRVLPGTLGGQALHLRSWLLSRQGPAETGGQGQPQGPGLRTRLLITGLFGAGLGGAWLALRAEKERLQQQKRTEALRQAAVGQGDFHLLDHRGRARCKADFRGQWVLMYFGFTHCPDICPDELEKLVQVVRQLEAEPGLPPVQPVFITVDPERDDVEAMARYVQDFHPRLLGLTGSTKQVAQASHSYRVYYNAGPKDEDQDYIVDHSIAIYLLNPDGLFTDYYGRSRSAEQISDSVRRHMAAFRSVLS
active: [3] -0.607
inactive: alvocidib -0.009 | Tubastatin A 0.039 | [1] 0.073 | defactinib 0.008 | [2] -0.007 | encorafenib 0.027 | alisertib -0.115 | [4] 0.046 | gefitinib 0.114 | lapatinib 0.118 | pictilisib -0.057 | crizotinib 0.026 | [5] -0.163 | duvelisib 0.092 | gandotinib 0.048 | tozasertib -0.007 | doramapimod 0.002 | bafetinib 0.029 | [6] 0.101

RCOR1 (UniProt Q9UKL0)
Sequence of UniProt Q9UKL0 (Q9UKL0 whole entry, looked up): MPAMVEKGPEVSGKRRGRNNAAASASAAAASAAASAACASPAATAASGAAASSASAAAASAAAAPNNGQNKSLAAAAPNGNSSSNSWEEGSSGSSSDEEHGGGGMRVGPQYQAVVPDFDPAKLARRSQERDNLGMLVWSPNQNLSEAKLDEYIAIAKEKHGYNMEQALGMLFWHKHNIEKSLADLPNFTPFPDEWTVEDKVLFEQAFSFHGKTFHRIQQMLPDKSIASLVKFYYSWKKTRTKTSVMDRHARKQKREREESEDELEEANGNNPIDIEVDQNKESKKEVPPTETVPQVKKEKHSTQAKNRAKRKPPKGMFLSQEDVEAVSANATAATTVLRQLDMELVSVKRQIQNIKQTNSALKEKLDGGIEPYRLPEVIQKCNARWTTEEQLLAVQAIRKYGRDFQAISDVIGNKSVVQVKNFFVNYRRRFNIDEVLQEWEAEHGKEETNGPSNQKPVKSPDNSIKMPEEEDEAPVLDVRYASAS
inactive: alvocidib -0.031 | Tubastatin A -0.021 | [1] -0.017 | defactinib -0.039 | [2] 0.014 | encorafenib 0.01 | [3] 0.115 | alisertib 0.023 | [4] 0.027 | gefitinib -0.011 | lapatinib -0.056 | pictilisib -0.069 | crizotinib 0.048 | [5] -0.083 | duvelisib -0.004 | gandotinib -0.009 | tozasertib 0.019 | doramapimod -0.061 | bafetinib -0.056 | [6] 0.041

RPL37A (UniProt P61513)
inactive: alvocidib 0.159 | Tubastatin A 0.024 | [1] 0.022 | defactinib -0.045 | [2] 0.161 | encorafenib 0.004 | [3] 0.021 | alisertib -0.006 | [4] 0.004 | gefitinib -0.064 | lapatinib -0.012 | pictilisib -0.01 | crizotinib -0.011 | duvelisib -0.088 | gandotinib -0.131 | tozasertib -0.087 | doramapimod -0.044 | bafetinib 0.02 | [6] -0.2
active: [5] 0.312

From the supplement of paper PMC10849652
